Laboratory results as given in the supplement of paper PMC7156485.
Values joined by “and” are separate entries in the source; they are usually repeats but may differ in a detail not shown here. Identical values can stand only once. Counter-ions that a name gives are not always drawn. ± gives the standard deviation of the averaged measurements.

Each compound was assayed on HCC1569 (assay: cell number relative to DMSO (% of DMSO); higher = more cells (less growth inhibition / toxicity)). Details: concentration: 10 µM; 24 h.
Method in brief: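 Compounds were applied at 10 µM for 24 h at 37 °C, in triplicate, to HCC1569 and TDF cells. The cells were then fixed and stained for H1.0, and nuclei were counterstained with DAPI. Nuclear H1.0 intensity or cell number is reported relative to the plate control as a percent, taking the median of replicates. Smoothing for positional effects was applied to HCC1569 values only.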
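Note: TDF denotes transformed human dermal fibroblasts of mesenchymal origin.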

Structure (SMILES)	cell number
O=Cc1c2[nH]c3ccccc3c2cc2[nH]c3ccccc3c12 [6-Formylindolo [3,2-B] carbazole]	101
COc1cc2ccccc2cc1C(=O)OC(C)C(=O)NCc1ccc(F)cc1 (stereo not given) [IP3K Inhibitor]	102
C#CC(N)CCC(=O)O (stereo not given) [gamma-Acetylinic GABA]	103
OC1C(O)C(O)C(O)C(O)C1O (stereo not given) [1,2,3,4,5,6-cyclohexanehexol]	102 ± 3
CCCC1OC2CC3C4CCC5=CC(=O)C=CC5(C)C4C(O)CC3(C)C2(C(=O)CO)O1 (stereo not given) [Budesonide]	97.2
COC1=CC(=O)CC(C)C12Oc1c(Cl)c(OC)cc(OC)c1C2=O (single isomer, unassigned; (+)) [(+)-Griseofulvin]	100
CN(C)CCC(c1ccc(Cl)cc1)c1ccccn1.O=C(O)C=CC(=O)O (single isomer, unassigned; (+)) [(+)-Chlorpheniramine maleate]	104
COc1nc(C)nc(Cl)c1NC1=NCCN1.Cl [Moxonidine hydrochloride]	102
CN(C)CCCOC1C(C(O)CO)OC2OC(C)(C)OC21.Cl (stereo not given) [Amiprilose hydrochloride]	101
Cl.c1ccc(C2CCCC2NC2=NCCCCCCCCCCC2)cc1 (stereo not given) [MDL 12,330A hydrochloride]	105
COc1ccc2c(c1)c(CC(=O)O)c(C)n2C(=O)c1ccccc1 [1-benzoyl-5-methoxy-2-methylindole-3-acetic acid]	101
CCn1cc(C(=O)O)c(=O)c2cc(F)c(N3CCN(C)CC3)cc21.CS(=O)(=O)O.O.O [Pefloxacine mesylate dihydrate]	103
CCCCCCCCC=CCCCCCCCC(N)=O [9,10-Octadecenoamide]	98.5
CCCCC1CCC(c2nc(-c3ccncc3)no2)CC1 (stereo not given) [4-[5-(4-butylcyclohexyl)-1,2,4-oxadiazol-3-yl]pyridine]	94.1
COc1ccc(-c2cc(=O)c3c(O)cc(O)cc3o2)cc1 [Acacetine]	98.4
COc1cc(=O)n(C)c2c(OCC(O)C(C)(C)O)cccc12 (stereo not given) [Foliosidine]	103
CCCC[C@@H](C=O)NC(=O)[C@H](CC(C)C)NC(=O)[C@H](CC(C)C)NC(C)=O	47.1
Cl.O=c1n(CCCN2CCN(c3cccc(Cl)c3)CC2)nc2ccccn12 [Trazodone hydrochloride]	102
CCCCCCCCCCCCCC(=O)NC(C)C(O)c1ccccc1 [L-erythro MAPP]	97.3
COc1ccc(-n2c(SCC#N)nc3sc4c(c3c2=O)CCCC4)cc1	91.9

Structure (SMILES)	cell number
O=C(O)c1cc(=O)c2ccccc2[nH]1 [Kynurenic acid]	107
CS(=O)c1ccc(-c2nc(-c3ccc(F)cc3)c(-c3ccncc3)[nH]2)cc1 (stereo not given)	92.7
CS(=O)(=O)CCNCc1ccc(-c2ccc3ncnc(Nc4ccc(OCc5cccc(F)c5)c(Cl)c4)c3c2)o1.Cc1ccc(S(=O)(=O)O)cc1.Cc1ccc(S(=O)(=O)O)cc1 [Lapatinib ditosylate]	88.5
O=C(C1CCCCC1)N1CC(=O)N2CCc3ccccc3C2C1 (stereo not given) [Praziquantel]	101 ± 4.6
CCCCCC(O)C=CC=CC=CC(O)CC=CCCCC(=O)O [8(S),15(S)-DIHETE all trans]	103
Nc1ncnc2c1ncn2C1OC(CO)C(O)C1O (stereo not given) [Adenosine]	107
CC1=C(CC(=O)O)c2cc(F)ccc2C1=Cc1ccc(S(C)=O)cc1 (stereo not given) [Sulindac]	103 ± 2
COc1ccc(-c2cc(=O)c3ccc(O)cc3o2)cc1 [Pratol]	98.5
COc1cc(C2CC(=O)c3c(O)cc(O)cc3O2)ccc1O (stereo not given) [Homoeriodictyol]	97.9
NC(N)=NC(=O)c1nc(Cl)c(N)nc1N [Amiloride]	101
COC1=C2CC(C)=c3c(C(C)=O)c(OC)c(O)c4c3c2c2c(cc(OC)c3c(OC)cc(O)c4c32)C(=O)C1=O [Hypocrellin B]	101
Cc1cc(Cc2cc(C)cc(C(C)(C)C)c2O)c(O)c(C(C)(C)C)c1	99.9 and 104
OC[C@@H](O)[C@H]1NC[C@@H](O)[C@H]1O [1,4-Dideoxy-1,4-imino-D-mannitol hydrochloride]	99.9
CCCCCCCCC(O)C=CC=CC=CC(O)CCCC(=O)O (stereo not given) [Leukotriene B3]	101
CCCCCC(O)C=CC1C(O)CC(O)C1CC=CCCCC(=O)O (stereo not given) [Prostaglandin F2a]	97.3
COC(=O)c1c(-c2cc(OC)c(OC)c(OC)c2)c2ccnc(OCc3ncccn3)c2c(=O)n1Cc1ccnc(C)c1.Cl	100
CN(C)c1nc(N)c(C(=O)N=C(N)N)nc1Cl.Cl [5-(N,N-Dimethyl)amiloride hydrochloride]	99.9
NC(=O)c1ccccc1 [Benzamide]	98.5
Nc1[nH]nc2nc3ccccc3nc12	95
CCCCCC(O)C=CC1=C(CCCCCCC(=O)O)C(=O)CC1 (stereo not given) [Prostaglandin B1]	101 ± 2.6
